# The supplement of paper PMC10037445
# In all, about 2,900 compounds were measured (“NF-kB SEAP reporter activity, fold change vs agonist alone”: median about 0.99, highest 2% from about 2.6 on). This excerpt belongs to a sample that is enriched for the highest values.
# Legend:
# RAW-Dual [1] = experiment: NF-kB SEAP reporter activity, fold change vs agonist alone; cytotoxicity flag (confluency mask): not cytotoxic; higher = enhanced NF-kB activity
# Outline: (§1)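 Supernatant from RAW-Dual macrophages was read after 20 hours for IRF by QuantiLuc luminescence and for NF-κB by QuantiBlue absorbance at 620 nm. The cells (50,000 cells/well in DMEM, 384-well plates, 37 °C, 5% CO2) had received 50 nL of library stock by pin tool and, 1 h later, a PRR agonist. Reporter activity is expressed relative to agonist-alone wells as fold change, and wells were flagged cytotoxic if IncuCyte confluency was under 70% of agonist controls in both mask sets.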
# RAW-Dual [2] = experiment: NF-kB SEAP reporter activity, fold change vs agonist alone; higher = enhanced NF-kB activity
# Outline: as §1
# RAW-Dual [3] = experiment: NF-kB SEAP reporter activity, fold change vs agonist alone; cytotoxicity flag (confluency mask): cytotoxic (confluency <70% of control); higher = enhanced NF-kB activity
# Outline: as §1
# [4] = agonist: ODN 1826 (TLR9) 0.5 ug/mL
# [5] = agonist: Pam2CSK4 (TLR2/6) 0.1 ug/mL
# [6] = agonist: Pam3CSK4 (TLR2/1) 0.1 ug/mL
# [7] = library stock concentration (final ~1000-fold dilution): 10 mM, cytotoxicity flag (confluency mask): not cytotoxic, agonist: Imiquimod (TLR7) […]
# [8] = library stock concentration (final ~1000-fold dilution): 10 mM, cytotoxicity flag (confluency mask): not cytotoxic, agonist: MPLA (TLR4) […]
# [9] = library stock concentration (final ~1000-fold dilution): 10 mM, cytotoxicity flag (confluency mask): cytotoxic (confluency <70% of control), agonist: Imiquimod (TLR7) […]
# [10] = library stock concentration (final ~1000-fold dilution): 10 mM, cytotoxicity flag (confluency mask): cytotoxic (confluency <70% of control), agonist: MPLA (TLR4) […]
# [11] = library stock concentration (final ~1000-fold dilution): 10 mM water, cytotoxicity flag (confluency mask): not cytotoxic, agonist: Imiquimod (TLR7) […]
# [12] = library stock concentration (final ~1000-fold dilution): 10 mM water, cytotoxicity flag (confluency mask): not cytotoxic, agonist: MPLA (TLR4) […]
compound,measurement,setting,value
COc1cc2c(cc1NS(=O)(=O)c1ccc(Br)cc1C)n(C)c(=O)n2C (library stock concentration (final ~1000-fold dilution): 10 mM),NF-kB SEAP reporter activity,RAW-Dual [1]; agonist: LPS (TLR4) 0.1 ug/mL,1.73
same,NF-kB SEAP reporter activity,RAW-Dual [1]; [4],1.23
same,NF-kB SEAP reporter activity,RAW-Dual [1]; [5],0.828
same,NF-kB SEAP reporter activity,RAW-Dual [1]; [6],1.08
COc1cc2c(cc1NS(=O)(=O)c1ccc(Br)cc1C)n(C)c(=O)n2C,NF-kB SEAP reporter activity,RAW-Dual [2]; [7],0.973
same,NF-kB SEAP reporter activity,RAW-Dual [2]; [8],1.39
CN1C(=N)NC(C)(c2cc(NC(=O)c3ccc(F)cn3)ccc2F)CS1(=O)=O (stereo not drawn) (library stock concentration (final ~1000-fold dilution): 10 mM),NF-kB SEAP reporter activity,RAW-Dual [1]; agonist: LPS (TLR4) 0.1 ug/mL,0.906
same,NF-kB SEAP reporter activity,RAW-Dual [1]; [4],0.673
same,NF-kB SEAP reporter activity,RAW-Dual [1]; [5],0.747
same,NF-kB SEAP reporter activity,RAW-Dual [1]; [6],0.657
CN1C(=N)NC(C)(c2cc(NC(=O)c3ccc(F)cn3)ccc2F)CS1(=O)=O (stereo not drawn),NF-kB SEAP reporter activity,RAW-Dual [2]; [7],0.847
same,NF-kB SEAP reporter activity,RAW-Dual [2]; [8],0.931
COc1ccc(-n2c(SCCCN3C(=O)c4cccc5cccc(c45)C3=O)nnc2-c2ccncc2)cc1,NF-kB SEAP reporter activity,RAW-Dual [2]; [7],1.08
same,NF-kB SEAP reporter activity,RAW-Dual [2]; [8],1.32
O=C(O)CN1C(=O)c2cccc3cccc(c23)C1=O,NF-kB SEAP reporter activity,RAW-Dual [2]; [7],0.931
same,NF-kB SEAP reporter activity,RAW-Dual [2]; [8],1.03
O=C(CCCCCN1C(=O)c2cccc3cccc(c23)C1=O)NO (library stock concentration (final ~1000-fold dilution): 10 mM),NF-kB SEAP reporter activity,RAW-Dual [3]; agonist: LPS (TLR4) 0.1 ug/mL,3.67
same,NF-kB SEAP reporter activity,RAW-Dual [3]; [4],2.57
same,NF-kB SEAP reporter activity,RAW-Dual [3]; [5],1.28
same,NF-kB SEAP reporter activity,RAW-Dual [3]; [6],2.06
O=C(CCCCCN1C(=O)c2cccc3cccc(c23)C1=O)NO,NF-kB SEAP reporter activity,RAW-Dual [2]; [9],1.51
same,NF-kB SEAP reporter activity,RAW-Dual [2]; [10],2.33
COc1ccc(-n2c(SCCCN3C(=O)c4cccc5cccc(c45)C3=O)nnc2-c2ccncc2)cc1 (library stock concentration (final ~1000-fold dilution): 10 mM),NF-kB SEAP reporter activity,RAW-Dual [1]; agonist: LPS (TLR4) 0.1 ug/mL,2.06
same,NF-kB SEAP reporter activity,RAW-Dual [1]; [4],1.17
same,NF-kB SEAP reporter activity,RAW-Dual [1]; [5],1.3
same,NF-kB SEAP reporter activity,RAW-Dual [1]; [6],2.18
O=C(O)CN1C(=O)c2cccc3cccc(c23)C1=O (library stock concentration (final ~1000-fold dilution): 10 mM),NF-kB SEAP reporter activity,RAW-Dual [1]; agonist: LPS (TLR4) 0.1 ug/mL,0.89
same,NF-kB SEAP reporter activity,RAW-Dual [1]; [4],0.942
same,NF-kB SEAP reporter activity,RAW-Dual [1]; [5],1.03
same,NF-kB SEAP reporter activity,RAW-Dual [1]; [6],1.06
CCCCCOc1ccc(-c2ccc(-c3ccc(C(=O)NC4CC(O)C(O)NC(=O)C5C(O)C(C)CN5C(=O)C(C(C)O)NC(=O)C(C(O)C(O)c5ccc(O)cc5)NC(=O)C5CC(O)CN5C(=O)C(C(C)O)NC4=O)cc3)cc2)cc1 (stereo not drawn) (library stock concentration (final ~1000-fold dilution): 10 mM),NF-kB SEAP reporter activity,RAW-Dual [3]; agonist: LPS (TLR4) 0.1 ug/mL,3.72
same,NF-kB SEAP reporter activity,RAW-Dual [3]; [4],0.545
same,NF-kB SEAP reporter activity,RAW-Dual [3]; [5],1.28
same,NF-kB SEAP reporter activity,RAW-Dual [3]; [6],1.42
CCCCCOc1ccc(-c2ccc(-c3ccc(C(=O)NC4CC(O)C(O)NC(=O)C5C(O)C(C)CN5C(=O)C(C(C)O)NC(=O)C(C(O)C(O)c5ccc(O)cc5)NC(=O)C5CC(O)CN5C(=O)C(C(C)O)NC4=O)cc3)cc2)cc1 (stereo not drawn),NF-kB SEAP reporter activity,RAW-Dual [2]; [9],1.67
same,NF-kB SEAP reporter activity,RAW-Dual [2]; [10],2.43
CCCCCOc1ccc(-c2cc(-c3ccc(C(=O)NC4CC(O)C(O)NC(=O)C5C(O)C(C)CN5C(=O)C(C(O)CC(N)=O)NC(=O)C(C(O)C(O)c5ccc(O)c(OS(=O)(=O)O)c5)NC(=O)C5CC(O)CN5C(=O)C(C(C)O)NC4=O)cc3)no2)cc1 (stereo not drawn) (library stock concentration (final ~1000-fold dilution): 10 mM water),NF-kB SEAP reporter activity,RAW-Dual [1]; agonist: LPS (TLR4) 0.1 ug/mL,1.2
same,NF-kB SEAP reporter activity,RAW-Dual [1]; [4],1.05
same,NF-kB SEAP reporter activity,RAW-Dual [1]; [5],0.968
same,NF-kB SEAP reporter activity,RAW-Dual [1]; [6],1.09
CCC(C)CC(C)CCCCCCCCC(=O)NC1CC(O)C(NCCN)NC(=O)C2C(O)CCN2C(=O)C(C(O)CCN)NC(=O)C(C(O)C(O)c2ccc(O)cc2)NC(=O)C2CC(O)CN2C(=O)C(C(C)O)NC1=O (stereo not drawn) (library stock concentration (final ~1000-fold dilution): 10 mM water),NF-kB SEAP reporter activity,RAW-Dual [1]; agonist: LPS (TLR4) 0.1 ug/mL,1.29
same,NF-kB SEAP reporter activity,RAW-Dual [1]; [4],1.08
same,NF-kB SEAP reporter activity,RAW-Dual [1]; [5],1.09
same,NF-kB SEAP reporter activity,RAW-Dual [1]; [6],0.968
CCCCCOc1ccc(-c2cc(-c3ccc(C(=O)NC4CC(O)C(O)NC(=O)C5C(O)C(C)CN5C(=O)C(C(O)CC(N)=O)NC(=O)C(C(O)C(O)c5ccc(O)c(OS(=O)(=O)O)c5)NC(=O)C5CC(O)CN5C(=O)C(C(C)O)NC4=O)cc3)no2)cc1 (stereo not drawn),NF-kB SEAP reporter activity,RAW-Dual [2]; [11],0.949
same,NF-kB SEAP reporter activity,RAW-Dual [2]; [12],1.14
CCC(C)CC(C)CCCCCCCCC(=O)NC1CC(O)C(NCCN)NC(=O)C2C(O)CCN2C(=O)C(C(O)CCN)NC(=O)C(C(O)C(O)c2ccc(O)cc2)NC(=O)C2CC(O)CN2C(=O)C(C(C)O)NC1=O (stereo not drawn),NF-kB SEAP reporter activity,RAW-Dual [2]; [11],0.901
same,NF-kB SEAP reporter activity,RAW-Dual [2]; [12],0.866
